The full data set covers some 7,900 targets. This sample favours those with a hit. About 0.6% of all pairs of compound and target were hits. Values without a mark were called inactive.
Legend:
Assay in all cases: log2 fold change, soluble protein after heating vs DMSO (PISA); higher = thermal stabilisation; K562 cells, 10 uM, 30 min; active = over 0.2 and 3.5 SD of the protein, either way, in both replicates (recomputed)
[1] = compound: NC(=O)Nc1cc(-c2cccc(F)c2)sc1C(=O)N[C@H]1CCCNC1
Procedure, shortened: (§1)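 For each measurement, 10 μM compound was applied for 30 min to K562 cells at 2×10^6 cells/mL. Aliquots were heated for 3 min across 48°C-58°C, pooled, and extracted in PBS with 0.5% NP-40 at 4°C; the supernatant after 21,000xg for 90 min was soluble protein. This was quantified by TMTpro 16plex LC-MS/MS with channel sums equalised, and thermal stability was reported relative to control samples from duplicates, on a log2 fold-change scale.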

[2] = compound: NC(=O)c1cnc(N[C@@H]2CCCC[C@@H]2N)nc1Nc1cccc(-n2nccn2)c1
Procedure, shortened: as §1

[3] = compound: NC1(c2ccc(-c3nc4ccn5c(=O)[nH]nc5c4cc3-c3ccccc3)cc2)CCC1
Procedure, shortened: as §1

[4] = compound: NCC(=O)Nc1ccc(-n2nc(C(F)(F)F)cc2-c2ccc3c(ccc4ccccc43)c2)cc1
Procedure, shortened: as §1

[5] = compound: Nc1ccccc1NC(=O)c1ccc(CNC(=O)OCc2cccnc2)cc1 [entinostat]
Procedure, shortened: as §1

[6] = compound: O=C(CCCCCCC(=O)Nc1ccccc1)NO [vorinostat]
Procedure, shortened: as §1

[7] = compound: O=C(CCCCCCNC(=O)c1cnc(N(c2ccccc2)c2ccccc2Cl)nc1)NO [citarinostat]
Procedure, shortened: as §1

[8] = compound: O=C(O)c1ccc2c(c1)nc(Nc1cccc(Cl)c1)c1ccncc12 [silmitasertib]
Procedure, shortened: as §1

[9] = compound: O=C1NC(=O)C(c2cnc3ccccn23)=C1c1cn2c3c(cc(F)cc13)CN(C(=O)N1CCCCC1)CC2
Procedure, shortened: as §1

[10] = compound: c1cc(OCCN2CCCCC2)cc(-c2n[nH]c3ccc(-c4nnc[nH]4)cc23)c1
Procedure, shortened: as §1

Target: HEXA (UniProt P06865)
- log2 fold change [1]: -0.025
- log2 fold change [2]: -0.06
- log2 fold change [3]: -0.156
- log2 fold change [4]: 0.006
- log2 fold change [5]: -0.028
- log2 fold change [6]: -0.02
- log2 fold change [7]: 0.056
- log2 fold change [8]: -0.013
- log2 fold change [9]: -0.037
- log2 fold change [10]: -0.022

Target: IDI1 isoform 2 (UniProt Q13907)
Chain of UniProt Q13907 (Q13907 whole entry, looked up): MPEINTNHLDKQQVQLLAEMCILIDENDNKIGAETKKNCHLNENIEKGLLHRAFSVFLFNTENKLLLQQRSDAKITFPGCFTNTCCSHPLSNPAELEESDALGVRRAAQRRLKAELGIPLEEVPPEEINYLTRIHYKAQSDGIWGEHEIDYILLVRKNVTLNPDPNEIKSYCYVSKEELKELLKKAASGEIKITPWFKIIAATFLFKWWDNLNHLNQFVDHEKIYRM
- log2 fold change [1]: -0.062
- log2 fold change [2]: 0.01
- log2 fold change [3]: -0.038
- log2 fold change [4]: 0.024
- log2 fold change [5]: -0.03
- log2 fold change [6]: 0.008
- log2 fold change [7]: -0.017
- log2 fold change [8]: 0.078
- log2 fold change [9]: -0.066
- log2 fold change [10]: 0.035

Target: HECTD1 (UniProt Q9ULT8)
Chain of UniProt Q9ULT8 (Q9ULT8 whole entry, looked up): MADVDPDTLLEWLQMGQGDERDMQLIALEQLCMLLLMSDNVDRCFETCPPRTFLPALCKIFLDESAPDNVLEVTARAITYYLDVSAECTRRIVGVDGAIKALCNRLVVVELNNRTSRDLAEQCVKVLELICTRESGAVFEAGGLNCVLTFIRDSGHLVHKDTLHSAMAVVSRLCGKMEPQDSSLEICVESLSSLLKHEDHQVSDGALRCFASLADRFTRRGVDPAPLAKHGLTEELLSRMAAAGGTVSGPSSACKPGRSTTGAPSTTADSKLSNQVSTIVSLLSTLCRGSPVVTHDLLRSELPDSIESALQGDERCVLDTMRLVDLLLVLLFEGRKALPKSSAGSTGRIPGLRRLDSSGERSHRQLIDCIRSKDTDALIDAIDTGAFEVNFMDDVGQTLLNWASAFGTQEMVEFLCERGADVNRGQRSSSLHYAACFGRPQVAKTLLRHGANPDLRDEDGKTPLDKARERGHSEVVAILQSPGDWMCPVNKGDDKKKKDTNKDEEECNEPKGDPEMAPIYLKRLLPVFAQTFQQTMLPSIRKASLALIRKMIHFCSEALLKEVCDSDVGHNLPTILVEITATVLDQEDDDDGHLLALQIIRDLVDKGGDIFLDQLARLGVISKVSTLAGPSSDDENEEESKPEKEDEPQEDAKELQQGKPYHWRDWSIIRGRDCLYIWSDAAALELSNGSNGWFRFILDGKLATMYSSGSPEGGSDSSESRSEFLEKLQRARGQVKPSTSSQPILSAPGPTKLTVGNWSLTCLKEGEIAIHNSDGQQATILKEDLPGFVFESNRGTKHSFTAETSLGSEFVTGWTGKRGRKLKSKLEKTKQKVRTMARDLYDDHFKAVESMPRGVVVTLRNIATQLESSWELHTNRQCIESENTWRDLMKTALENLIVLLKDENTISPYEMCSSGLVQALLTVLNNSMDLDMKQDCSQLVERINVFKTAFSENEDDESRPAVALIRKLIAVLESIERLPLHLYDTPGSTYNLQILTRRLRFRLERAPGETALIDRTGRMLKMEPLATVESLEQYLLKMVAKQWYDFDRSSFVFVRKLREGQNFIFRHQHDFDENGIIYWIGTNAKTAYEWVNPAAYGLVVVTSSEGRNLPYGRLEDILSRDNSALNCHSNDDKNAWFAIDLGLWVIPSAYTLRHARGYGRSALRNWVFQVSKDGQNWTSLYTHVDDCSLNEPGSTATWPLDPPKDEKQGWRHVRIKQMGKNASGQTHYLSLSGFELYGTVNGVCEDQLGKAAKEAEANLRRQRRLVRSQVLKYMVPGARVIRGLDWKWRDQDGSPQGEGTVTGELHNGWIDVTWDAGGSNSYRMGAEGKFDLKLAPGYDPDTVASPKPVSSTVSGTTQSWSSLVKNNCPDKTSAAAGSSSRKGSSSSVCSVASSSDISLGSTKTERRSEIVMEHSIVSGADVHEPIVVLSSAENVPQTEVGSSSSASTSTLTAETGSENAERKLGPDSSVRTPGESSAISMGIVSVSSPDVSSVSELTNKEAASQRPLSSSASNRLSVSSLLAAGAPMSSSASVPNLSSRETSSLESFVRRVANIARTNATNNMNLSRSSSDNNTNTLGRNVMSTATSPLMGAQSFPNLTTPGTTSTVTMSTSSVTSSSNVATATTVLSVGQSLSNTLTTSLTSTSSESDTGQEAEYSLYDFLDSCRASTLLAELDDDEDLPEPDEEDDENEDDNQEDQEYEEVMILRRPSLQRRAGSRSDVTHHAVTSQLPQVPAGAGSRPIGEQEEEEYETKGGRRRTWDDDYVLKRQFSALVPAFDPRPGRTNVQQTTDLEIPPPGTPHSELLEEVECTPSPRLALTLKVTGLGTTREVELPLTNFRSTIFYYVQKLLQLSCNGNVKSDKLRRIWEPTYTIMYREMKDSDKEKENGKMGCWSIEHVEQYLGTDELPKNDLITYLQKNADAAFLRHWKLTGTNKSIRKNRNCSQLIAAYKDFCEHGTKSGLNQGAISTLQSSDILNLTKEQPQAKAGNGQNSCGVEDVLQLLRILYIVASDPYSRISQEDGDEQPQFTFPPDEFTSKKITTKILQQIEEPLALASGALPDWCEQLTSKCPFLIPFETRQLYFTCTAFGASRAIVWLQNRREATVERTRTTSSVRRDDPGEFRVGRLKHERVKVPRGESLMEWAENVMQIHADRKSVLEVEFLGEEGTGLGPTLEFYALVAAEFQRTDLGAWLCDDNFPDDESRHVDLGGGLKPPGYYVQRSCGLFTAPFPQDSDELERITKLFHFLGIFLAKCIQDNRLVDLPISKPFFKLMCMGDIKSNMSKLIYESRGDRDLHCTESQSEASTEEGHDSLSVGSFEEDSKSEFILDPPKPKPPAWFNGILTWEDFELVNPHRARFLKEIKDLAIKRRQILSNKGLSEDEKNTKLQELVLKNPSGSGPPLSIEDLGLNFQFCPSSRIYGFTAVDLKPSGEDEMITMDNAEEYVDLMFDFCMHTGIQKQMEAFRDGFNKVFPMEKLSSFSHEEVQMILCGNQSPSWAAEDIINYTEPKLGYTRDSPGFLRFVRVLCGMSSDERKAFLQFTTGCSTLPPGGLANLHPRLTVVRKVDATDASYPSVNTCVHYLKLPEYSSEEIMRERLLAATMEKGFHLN
- log2 fold change [1]: -0.036
- log2 fold change [2]: -0.087
- log2 fold change [3]: -0.017
- log2 fold change [4]: -0.01
- log2 fold change [5]: 0.042
- log2 fold change [6]: 0.06
- log2 fold change [7]: 0.123
- log2 fold change [8]: 0.075
- log2 fold change [9]: -0.027
- log2 fold change [10]: -0.17

Target: GAPVD1 isoform 6 (UniProt Q14C86)
- log2 fold change [1]: 0.009
- log2 fold change [2]: -0.077
- log2 fold change [3]: -0.139
- log2 fold change [4]: -0.073
- log2 fold change [5]: 0.049
- log2 fold change [6]: 0.063
- log2 fold change [7]: 0.087
- log2 fold change [8]: 0.124
- log2 fold change [9]: 0.003
- log2 fold change [10]: -0.048

Target: GMEB1 (UniProt Q9Y692)
- log2 fold change [1]: 0.066
- log2 fold change [2]: -0.072
- log2 fold change [3]: -0.047
- log2 fold change [4]: 0.027
- log2 fold change [5]: 0.073
- log2 fold change [6]: 0.001
- log2 fold change [7]: 0.057
- log2 fold change [8]: 0.112
- log2 fold change [9]: -0.053
- log2 fold change [10]: -0.004

Target: GALNT2 (UniProt Q10471)
Chain of UniProt Q10471 (Q10471 whole entry, looked up): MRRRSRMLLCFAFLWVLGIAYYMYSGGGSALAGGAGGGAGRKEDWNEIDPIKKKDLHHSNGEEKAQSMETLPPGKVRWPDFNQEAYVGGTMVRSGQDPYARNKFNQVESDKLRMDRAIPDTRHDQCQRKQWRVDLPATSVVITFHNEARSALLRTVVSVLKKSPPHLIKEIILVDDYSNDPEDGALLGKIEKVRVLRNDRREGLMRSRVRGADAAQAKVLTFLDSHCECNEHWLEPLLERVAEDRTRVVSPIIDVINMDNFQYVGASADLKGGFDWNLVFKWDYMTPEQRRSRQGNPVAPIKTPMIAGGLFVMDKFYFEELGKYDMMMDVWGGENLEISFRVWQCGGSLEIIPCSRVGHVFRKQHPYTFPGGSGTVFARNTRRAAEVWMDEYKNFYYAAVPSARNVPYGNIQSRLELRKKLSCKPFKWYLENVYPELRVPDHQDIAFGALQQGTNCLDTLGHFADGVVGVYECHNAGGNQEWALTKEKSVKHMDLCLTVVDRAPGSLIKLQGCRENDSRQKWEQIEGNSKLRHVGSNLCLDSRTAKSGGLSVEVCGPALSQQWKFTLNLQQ
- log2 fold change [1]: 0
- log2 fold change [2]: -0.042
- log2 fold change [3]: -0.125
- log2 fold change [4]: 0.002
- log2 fold change [5]: -0.018
- log2 fold change [6]: 0.033
- log2 fold change [7]: 0.064
- log2 fold change [8]: -0.021
- log2 fold change [9]: -0.034
- log2 fold change [10]: 0.005

Target: HIP1 (UniProt O00291)
- log2 fold change [1]: -0.038
- log2 fold change [2]: 0.035
- log2 fold change [3]: 0.032
- log2 fold change [4]: 0.038
- log2 fold change [5]: -0.061
- log2 fold change [6]: -0.013
- log2 fold change [7]: 0.072
- log2 fold change [8]: -0.123
- log2 fold change [9]: -0.146
- log2 fold change [10]: 0.06

Target: GLYR1 (UniProt Q49A26)
Chain of UniProt Q49A26 (Q49A26 whole entry, looked up): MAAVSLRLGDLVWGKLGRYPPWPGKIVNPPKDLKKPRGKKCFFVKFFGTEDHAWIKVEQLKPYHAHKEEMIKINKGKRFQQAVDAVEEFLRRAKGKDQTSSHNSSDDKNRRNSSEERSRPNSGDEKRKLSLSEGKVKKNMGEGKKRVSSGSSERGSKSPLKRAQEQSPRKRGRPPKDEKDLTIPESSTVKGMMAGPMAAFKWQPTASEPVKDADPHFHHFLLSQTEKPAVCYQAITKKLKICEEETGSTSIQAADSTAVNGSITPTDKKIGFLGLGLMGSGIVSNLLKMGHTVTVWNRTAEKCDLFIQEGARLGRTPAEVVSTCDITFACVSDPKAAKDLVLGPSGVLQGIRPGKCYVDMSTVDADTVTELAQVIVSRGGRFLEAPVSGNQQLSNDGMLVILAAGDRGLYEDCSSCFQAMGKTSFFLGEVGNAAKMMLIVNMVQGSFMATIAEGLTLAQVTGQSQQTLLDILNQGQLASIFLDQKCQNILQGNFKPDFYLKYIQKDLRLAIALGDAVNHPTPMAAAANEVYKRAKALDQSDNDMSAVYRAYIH
- log2 fold change [1]: -0.023
- log2 fold change [2]: 0.034
- log2 fold change [3]: -0.032
- log2 fold change [4]: 0.112
- log2 fold change [5]: -0.049
- log2 fold change [6]: 0.027
- log2 fold change [7]: 0.011
- log2 fold change [8]: -0.015
- log2 fold change [9]: -0.009
- log2 fold change [10]: -0.135

Target: HSPA8 (UniProt E9PK54)
- log2 fold change [1]: 0.015
- log2 fold change [2]: 0.023
- log2 fold change [3]: -0.071
- log2 fold change [4]: -0.136
- log2 fold change [5]: 0.061
- log2 fold change [6]: -0.064
- log2 fold change [7]: 0.068
- log2 fold change [8]: 0.028
- log2 fold change [9]: 0.093
- log2 fold change [10]: -0.027

Target: GDI1 (UniProt P31150)
- log2 fold change [1]: -0.018
- log2 fold change [2]: -0.066
- log2 fold change [3]: -0.051
- log2 fold change [4]: -0.04
- log2 fold change [5]: -0.016
- log2 fold change [6]: 0.022
- log2 fold change [7]: 0.014
- log2 fold change [8]: -0.012
- log2 fold change [9]: -0.037
- log2 fold change [10]: -0.04

Target: HSPA8 (UniProt E9PN89)
- log2 fold change [1]: -0.317
- log2 fold change [2]: -0.283
- log2 fold change [3]: -0.172
- log2 fold change [4]: -0.372
- log2 fold change [5]: -0.135
- log2 fold change [6]: -0.057
- log2 fold change [7]: -0.304
- log2 fold change [8]: 0.365
- log2 fold change [9]: -0.102
- log2 fold change [10]: -0.394

Target: HMGN2 (UniProt P05204)
- log2 fold change [1]: 0.071
- log2 fold change [2]: 0.07
- log2 fold change [3]: 0.139
- log2 fold change [4]: 0.027
- log2 fold change [5]: -0.092
- log2 fold change [6]: -0.225
- log2 fold change [7]: -0.129
- log2 fold change [8]: 0.02
- log2 fold change [9]: 0.067
- log2 fold change [10]: 0.151

Target: FBXO6 (UniProt Q9NRD1)
- log2 fold change [1]: -0.009
- log2 fold change [2]: 0.034
- log2 fold change [3]: 0.366 (active)
- log2 fold change [4]: 0.028
- log2 fold change [5]: 0.013
- log2 fold change [6]: 0.074
- log2 fold change [7]: 0.075
- log2 fold change [8]: 0.012
- log2 fold change [9]: -0.017
- log2 fold change [10]: 0.026

Target: GTF2H3 (UniProt Q13889)
- log2 fold change [1]: -0.133
- log2 fold change [2]: -0.152
- log2 fold change [3]: 0.12
- log2 fold change [4]: -0.063
- log2 fold change [5]: 0.141
- log2 fold change [6]: 0.037
- log2 fold change [7]: -0.049
- log2 fold change [8]: -0.004
- log2 fold change [9]: -0.041
- log2 fold change [10]: -0.015

Target: GAK (UniProt O14976)
- log2 fold change [1]: 1.52
- log2 fold change [2]: 0.465
- log2 fold change [3]: 0.145
- log2 fold change [4]: 1.4
- log2 fold change [5]: -0.072
- log2 fold change [6]: -0.01
- log2 fold change [7]: -0.244
- log2 fold change [8]: 0.607
- log2 fold change [9]: 0.236
- log2 fold change [10]: 0.687

Target: GCC2 (UniProt Q8IWJ2)
- log2 fold change [1]: -0.009
- log2 fold change [2]: -0.005
- log2 fold change [3]: 0.081
- log2 fold change [4]: 0.009
- log2 fold change [5]: 0.03
- log2 fold change [6]: -0.002
- log2 fold change [7]: -0.066
- log2 fold change [8]: 0.212
- log2 fold change [9]: 0.225
- log2 fold change [10]: 0.009

Target: HIST2H2BF isoform 2 (UniProt Q5QNW6)
- log2 fold change [1]: 0.048
- log2 fold change [2]: 0.225
- log2 fold change [3]: 0.48
- log2 fold change [4]: -0.029
- log2 fold change [5]: 0.159
- log2 fold change [6]: 0.123
- log2 fold change [7]: -0.001
- log2 fold change [8]: -0.064
- log2 fold change [9]: 0.101
- log2 fold change [10]: 0.016

Target: FEN1 (UniProt P39748)
- log2 fold change [1]: -0.022
- log2 fold change [2]: -0.154
- log2 fold change [3]: -0.28
- log2 fold change [4]: -0.157
- log2 fold change [5]: 0.034
- log2 fold change [6]: 0.246
- log2 fold change [7]: 0.111
- log2 fold change [8]: -0.1
- log2 fold change [9]: -0.129
- log2 fold change [10]: 0.035

Target: HNRNPH2 (UniProt P55795)
- log2 fold change [1]: -0.073
- log2 fold change [2]: -0.03
- log2 fold change [3]: -0.124
- log2 fold change [4]: -0.077
- log2 fold change [5]: 0.016
- log2 fold change [6]: 0.114
- log2 fold change [7]: 0.06
- log2 fold change [8]: 0.031
- log2 fold change [9]: -0.007
- log2 fold change [10]: -0.086

Target: FUNDC1 (UniProt Q8IVP5)
Chain of UniProt Q8IVP5 (Q8IVP5 whole entry, looked up): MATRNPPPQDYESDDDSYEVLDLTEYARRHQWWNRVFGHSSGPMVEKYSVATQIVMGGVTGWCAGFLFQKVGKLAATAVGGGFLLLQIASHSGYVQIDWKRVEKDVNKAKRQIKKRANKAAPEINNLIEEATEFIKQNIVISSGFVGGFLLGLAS
- log2 fold change [1]: -0.058
- log2 fold change [3]: -0.104
- log2 fold change [5]: 0.01
- log2 fold change [8]: 0.055

Target: FASTKD1 (UniProt Q53R41)
Chain of UniProt Q53R41 (Q53R41 whole entry, looked up): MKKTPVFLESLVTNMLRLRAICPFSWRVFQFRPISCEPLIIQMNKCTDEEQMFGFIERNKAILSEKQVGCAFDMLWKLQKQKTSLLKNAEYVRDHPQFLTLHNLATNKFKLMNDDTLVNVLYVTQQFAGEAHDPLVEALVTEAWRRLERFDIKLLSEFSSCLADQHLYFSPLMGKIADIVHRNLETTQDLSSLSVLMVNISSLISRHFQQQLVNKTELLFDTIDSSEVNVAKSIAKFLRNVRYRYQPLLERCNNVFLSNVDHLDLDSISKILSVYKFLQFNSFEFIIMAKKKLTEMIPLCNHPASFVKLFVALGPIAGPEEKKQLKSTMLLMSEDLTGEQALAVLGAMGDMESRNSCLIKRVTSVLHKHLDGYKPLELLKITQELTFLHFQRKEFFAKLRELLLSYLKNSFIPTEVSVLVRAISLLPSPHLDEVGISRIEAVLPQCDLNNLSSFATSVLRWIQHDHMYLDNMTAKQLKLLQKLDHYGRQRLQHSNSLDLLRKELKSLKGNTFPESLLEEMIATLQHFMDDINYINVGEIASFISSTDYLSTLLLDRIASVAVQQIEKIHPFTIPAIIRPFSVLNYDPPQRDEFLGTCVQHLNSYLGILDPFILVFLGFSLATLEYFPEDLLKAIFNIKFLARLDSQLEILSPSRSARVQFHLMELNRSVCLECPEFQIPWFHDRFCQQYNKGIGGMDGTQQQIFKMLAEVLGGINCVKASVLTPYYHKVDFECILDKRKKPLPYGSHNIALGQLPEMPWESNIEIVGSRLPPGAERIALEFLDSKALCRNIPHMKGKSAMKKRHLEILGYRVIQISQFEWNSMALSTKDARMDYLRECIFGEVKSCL
- log2 fold change [1]: 0.046
- log2 fold change [2]: -0.014
- log2 fold change [4]: 0.033
- log2 fold change [5]: -0.019
- log2 fold change [6]: 0.018
- log2 fold change [7]: -0.055
- log2 fold change [9]: -0.12
- log2 fold change [10]: 0.046

Target: FAT2 (UniProt Q9NYQ8)
- log2 fold change [3]: -0.334
- log2 fold change [4]: -0.134
- log2 fold change [6]: 0.068
- log2 fold change [7]: -0.045
- log2 fold change [8]: -0.063
- log2 fold change [9]: -0.06
- log2 fold change [10]: -0.06

— the supplement of paper PMC10849652
